# From ChEMBL document CHEMBL1961873, “Compounds: GSK PKIS; Assays: Nanosyn kinase panel” (2012)
# Where “and” joins values, the source holds several entries; their conditions need not be identical. Identical values can stand only once.
# Assays:
# [1] = target: T1, 3-phosphoinositide-dependent protein kinase 1 (Homo sapiens) (UniProt O15530); conditions: at 0.1 µM;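 also: values are mean inhibition of PDK1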
# T1 sequence (whole entry): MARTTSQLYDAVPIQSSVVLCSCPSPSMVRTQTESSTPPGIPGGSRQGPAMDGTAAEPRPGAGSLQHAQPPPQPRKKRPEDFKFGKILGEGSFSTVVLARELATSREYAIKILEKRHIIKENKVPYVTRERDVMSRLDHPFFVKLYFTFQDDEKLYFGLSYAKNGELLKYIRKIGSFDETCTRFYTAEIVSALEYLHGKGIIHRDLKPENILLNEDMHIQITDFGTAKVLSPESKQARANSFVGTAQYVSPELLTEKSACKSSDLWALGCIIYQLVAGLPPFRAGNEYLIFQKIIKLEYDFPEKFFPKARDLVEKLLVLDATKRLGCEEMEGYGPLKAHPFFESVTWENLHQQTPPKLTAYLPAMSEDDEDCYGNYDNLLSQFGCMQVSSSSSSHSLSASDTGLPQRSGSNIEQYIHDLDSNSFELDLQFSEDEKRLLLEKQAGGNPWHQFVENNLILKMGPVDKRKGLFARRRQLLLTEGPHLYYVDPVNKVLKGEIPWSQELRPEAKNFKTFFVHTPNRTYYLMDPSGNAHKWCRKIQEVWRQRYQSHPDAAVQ
# [2] = target: cAMP-dependent protein kinase catalytic subunit alpha (Homo sapiens) (UniProt P17612); conditions: at 0.1 µM
# [3] = target: cAMP-dependent protein kinase catalytic subunit alpha (Homo sapiens) (UniProt P17612); conditions: at 1 µM
# [4] = target: Protein kinase C alpha type (Homo sapiens) (UniProt P17252); conditions: at 0.1 µM
# [5] = target: Protein kinase C alpha type (Homo sapiens) (UniProt P17252); conditions: at 1 µM
# [6] = target: Protein kinase C beta type (Homo sapiens) (UniProt P05771); conditions: at 0.1 µM
# [7] = target: Protein kinase C beta type (Homo sapiens) (UniProt P05771); conditions: at 1 µM
# [8] = target: Protein kinase C eta type (Homo sapiens) (UniProt P24723); conditions: at 0.1 µM
# [9] = target: Protein kinase C eta type (Homo sapiens) (UniProt P24723); conditions: at 1 µM
# [10] = target: Protein kinase C gamma type (Homo sapiens) (UniProt P05129); conditions: at 0.1 µM;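 also: values are mean percent inhibition of PKC gamma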
# Protein kinase C beta type (Homo sapiens), sequence (P05771 2-671 limits assumed): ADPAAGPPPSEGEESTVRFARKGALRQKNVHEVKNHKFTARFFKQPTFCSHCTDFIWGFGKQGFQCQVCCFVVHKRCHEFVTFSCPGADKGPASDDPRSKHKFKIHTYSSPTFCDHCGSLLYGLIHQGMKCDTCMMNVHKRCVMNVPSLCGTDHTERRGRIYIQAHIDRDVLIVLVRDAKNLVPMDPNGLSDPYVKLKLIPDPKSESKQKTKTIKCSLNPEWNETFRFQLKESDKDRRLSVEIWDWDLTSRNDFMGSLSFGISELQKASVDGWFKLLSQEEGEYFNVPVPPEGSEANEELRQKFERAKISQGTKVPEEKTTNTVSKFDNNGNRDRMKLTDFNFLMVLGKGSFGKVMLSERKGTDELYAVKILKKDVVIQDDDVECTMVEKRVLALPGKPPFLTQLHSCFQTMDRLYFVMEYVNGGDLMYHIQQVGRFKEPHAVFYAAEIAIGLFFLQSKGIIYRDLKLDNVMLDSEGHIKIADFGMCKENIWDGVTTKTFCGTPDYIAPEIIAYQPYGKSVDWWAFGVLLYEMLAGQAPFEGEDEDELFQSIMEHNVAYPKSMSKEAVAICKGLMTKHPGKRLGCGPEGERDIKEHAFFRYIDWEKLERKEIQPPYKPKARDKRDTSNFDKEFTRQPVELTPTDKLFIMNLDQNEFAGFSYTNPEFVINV
# Protein kinase C eta type (Homo sapiens), sequence (P24723 whole entry): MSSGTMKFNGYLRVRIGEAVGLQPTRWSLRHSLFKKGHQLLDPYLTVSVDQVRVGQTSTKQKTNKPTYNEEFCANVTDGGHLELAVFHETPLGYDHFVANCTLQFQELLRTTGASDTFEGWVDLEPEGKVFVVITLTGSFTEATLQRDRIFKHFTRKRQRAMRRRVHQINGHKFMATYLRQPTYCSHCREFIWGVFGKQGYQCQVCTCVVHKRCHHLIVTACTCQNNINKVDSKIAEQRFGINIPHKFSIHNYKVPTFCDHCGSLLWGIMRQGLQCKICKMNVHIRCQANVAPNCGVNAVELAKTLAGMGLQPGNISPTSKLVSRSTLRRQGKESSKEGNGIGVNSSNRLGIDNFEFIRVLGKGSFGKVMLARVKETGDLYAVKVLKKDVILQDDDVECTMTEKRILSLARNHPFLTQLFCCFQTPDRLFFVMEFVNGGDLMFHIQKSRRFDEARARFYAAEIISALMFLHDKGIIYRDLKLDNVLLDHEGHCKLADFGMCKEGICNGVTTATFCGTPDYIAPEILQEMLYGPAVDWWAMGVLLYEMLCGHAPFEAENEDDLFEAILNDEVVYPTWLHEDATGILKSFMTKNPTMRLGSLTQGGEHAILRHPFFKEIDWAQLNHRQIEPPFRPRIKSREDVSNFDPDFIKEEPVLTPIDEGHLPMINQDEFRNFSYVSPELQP
SMILES,inhibition [1],inhibition [2],inhibition [3],inhibition [4],inhibition [5],inhibition [6],inhibition [7],inhibition [8],inhibition [9],inhibition [10]
CC1(C)CC(n2cnc(-c3ccc(F)cc3)c2-c2ccnc(N)n2)CC(C)(C)N1,0.82%,0.29%,4.01%,0.96%,2.63%,1.89%,3.35%,1.68%,-2.97%,-2.6%
CS(=O)(=O)CCNCc1ccc(-c2ccc3ncnc(Nc4ccc(OCc5cccc(C(F)(F)F)c5)cc4)c3c2)o1,0.06%,1.97%,4.62%,1.05%,2.11%,1.32%,0.08%,6.28%,4.9%,2.65%
c1cnn2ncc(-c3ccnc(NCCCN4CCOCC4)n3)c2c1,1.41%,2.68%,5.3%,0.87%,2.26%,2.73%,5.57%,3.67%,2.05%,3.52%
CN1CCC(C(=O)Nc2n[nH]c3nc(-c4ccc(O)cc4)c(Br)cc23)CC1,0.58% and 1.23%,-1.53% and 1.47%,1.39% and 2.8%,-2.91% and 0.74%,7.49% and 11.2%,2.04% and 0.96%,13.9% and 10.2%,3.63% and 1.62%,8.67% and 3.54%,4.29% and -2.24%
Fc1ccc(Nc2nccc(-c3c(-c4ccc(C(F)(F)F)cc4)nn4ncccc34)n2)cc1F,3.96%,1.44%,1.2%,1.5%,2.09%,-0.08%,-1.29%,0.94%,1.72%,1.67%
NC(=O)c1ccc2c(-c3ccnc(NCCCO)n3)c(-c3ccc(F)cc3)nn2c1,2.05%,2.22%,2.01%,1.39%,11%,2.42%,17.5%,2.29%,4.92%,3.3%
COc1cc(Nc2ncc(-c3ccccc3)o2)cc(OC)c1,1.45%,1.51%,1.67%,1.19%,1.72%,0.24%,2.31%,4.07%,6.3%,0.82%
NS(=O)(=O)c1cccc(N/C=C2\C(=O)Nc3ccccc32)c1,4.6%,2.79%,1.62%,0.98%,2.84%,-0.22%,2.02%,1.78%,3.72%,0.43%
N#Cc1cccc(Nc2ncc(-c3ccccc3)o2)c1,0.43%,0.96%,1.68%,-0.44%,0.37%,0.7%,2.96%,0.23%,2%,-0.01%
CCOc1ccc2c(-c3ccnc(Nc4cc(OC)cc(C(F)(F)F)c4)n3)cnn2n1,1.07%,0.6%,3.91%,0.42%,5.31%,5.55%,2.13%,1.53%,-0.66%,1.75%
FC(F)(F)CNc1nccc(-c2cnn3ncccc23)n1,-1.1%,2.98%,2.52%,1.22%,2.56%,1.27%,1.54%,2.22%,1.8%,2%
CS(=O)(=O)CCNCc1ccc(-c2ccc3ncnc(Nc4ccc(OCc5ccccc5)cc4)c3c2)o1,1.7%,2.17%,2.45%,0.5%,1.49%,1.41%,0.21%,3.12%,3.6%,2.13%
CC1=C(C(=O)Nc2ccc3[nH]nc(C)c3c2)C(c2ccc(C(F)(F)F)cc2)CC(=O)N1 (stereo not given),1.14%,3.3%,26.6%,0.72%,7.98%,-0.41%,-0.53%,3.4%,9.11%,4.48%
Cc1cc(O)cc(C)c1/C=C/c1cncc(C(N)=O)c1,1.65%,1.78%,2.91%,1.24%,1.91%,-0.18%,-2.09%,1.74%,-2.58%,3.81%
CCn1c(-c2nonc2N)nc2cncc(C(=O)NCCNC)c21,1.56%,42.5%,78.2%,15.5%,58.2%,61.1%,74.4%,73.9%,93.6%,6.21%
Cc1ccc(-c2cc3c(NC(=O)C4CC4)ncnc3o2)cc1,1.92%,1.76%,1.5%,0.9%,0.92%,2.14%,2.41%,2.1%,1.62%,2.91%

SMILES,inhibition [1],inhibition [2],inhibition [3],inhibition [4],inhibition [5],inhibition [6],inhibition [7],inhibition [8],inhibition [9],inhibition [10]
O=C(O[C@H]1CN[C@H](C#Cc2cc3ncnc(Nc4ccc5c(cnn5Cc5ccccc5)c4)c3s2)C1)N1CCOCC1,-1.36%,0.31%,1.15%,0.54%,-0.04%,-0.18%,-6.28%,-1.67%,-2.51%,1.56%
CCN1CCC(C(=O)Nc2n[nH]c3nnc(-c4cccc(F)c4F)cc23)CC1,-0.53%,0.16%,0.64%,-0.7%,0.27%,-0.34%,-0.14%,0.24%,0.58%,-1.51%
CCS(=O)(=O)c1ccc(OC)c(Nc2ncc(-c3cccc(F)c3)o2)c1,4.01%,2.45%,6.7%,1.28%,3.32%,-1.13%,2.28%,3.12%,3.91%,5.17%
COC(=O)Nc1nc2ccc(Oc3ccc(NC(=O)Nc4cc(C(F)(F)F)ccc4F)cc3)cc2s1,0.63%,1.2%,0.64%,-0.14%,9.89%,1.64%,2.17%,2.29%,1.44%,-2.55%
CN1CCC(n2cnc(-c3ccc(F)cc3)c2-c2ccnc(NCCO)n2)CC1,1.23%,2.28%,4.71%,1.14%,6.57%,0.78%,5.76%,3.08%,2.5%,3.49%
Cc1c2ccc(N(C)c3ccnc(Nc4cccc(S(N)(=O)=O)c4)n3)cc2nn1C,1.36%,-2.27%,-0.54%,-2.47%,-0.96%,0.1%,-0.52%,4.05%,1.15%,1.65%
OCCCNc1nccc(-c2c(-c3ccc(F)cc3)nn3cc(C(F)(F)F)ccc23)n1,2.27%,5.3%,1.41%,0.43%,2.81%,3.23%,5.54%,3.94%,0.31%,2.28%
COc1cccc(Nc2nccc(-c3cnn4ncccc34)n2)c1,2.46%,1.16%,6.04%,6.2%,43.4%,0.55%,5.61%,2.46%,7.69%,-1.41%
COc1cc2c(cc1Nc1nc(Nc3cccc(F)c3C(N)=O)c3cc[nH]c3n1)N(C(=O)CN1CCN(C(C)C)CC1)CC2,-0.05%,3.63%,2.83%,3.39%,1.01%,0.6%,3.47%,0.59%,1.37%,1.36%
NS(=O)(=O)c1ccc(N/N=C2\C(=O)Nc3ccc(C(=O)NCc4ccncc4)cc32)cc1,10.9%,5.56%,8.91%,0.49%,2.27%,-0.39%,5.08%,6.25%,4.31%,1.42%
N#Cc1ccc2c(-c3ccnc(NC4CC4)n3)c(-c3ccc(F)cc3)nn2c1,0.01%,1.59%,0.4%,0.15%,1.24%,-1.19%,-0.72%,2.95%,0.36%,1.4%
COc1cccc(-n2ncc3c(N/N=C/c4ccc(C(=O)NCCN(C)C)cc4)ncnc32)c1,2.52%,2.29%,11.4%,1.03%,9.37%,1.2%,6.99%,2.52%,0.62%,26.3%
CC(C)c1ccc(-c2cc(-c3c[nH]nc3-c3ccccn3)ccn2)cc1,1.17%,1.32%,2.36%,0.02%,1.23%,2.16%,3.68%,1.36%,0.07%,-1.26%
CN(c1ccc(NC(=O)NCCN2CCOCC2)cc1)c1ccnc(Nc2ccc(CS(C)(=O)=O)cc2)n1,0.31%,1.27%,4.06%,-0.51%,-0.33%,0.46%,1.54%,4.71%,5.63%,2.51%
COC(=O)Nc1nc2cc(Oc3ccc(NC(=O)Nc4ccccc4)cc3)ccc2[nH]1,1.31%,2.49%,2.15%,-0.02%,0.51%,1.53%,2.12%,2.8%,6.1%,0.41%
